Results taken from PubChem BioAssay (NCATS).
Results filed as inconclusive are left out. A call without a number means that no potency is given here. Activity calls are given as the source filed them. Calls follow the shape of the dose curve; as a rule, active = well fitted curve in the direction sought with a large enough effect; inconclusive = small, poorly fitted or top-dose-only effect, or another doubt; inactive = no such curve, though single readings can be large; an effect the other way counts as inactive or inconclusive.

Columns and labels:
[1] = molecular target: Aldehyde dehydrogenase, mitochondrial (Homo sapiens) (UniProt P05091); test: qHTS for Inhibitors of the Aldehyde Dehydrogenase Family (ALDH2) Primary screen (AID 2061308); conditions: ALDH2 enzyme inhibition qHTS, 1536-well; series mostly up to 56 µM; also: nearly all actives have a fitted effect of over 55% in size
[2] = molecular target: Retinaldehyde dehydrogenase 3 (Homo sapiens) (UniProt P47895); test: qHTS for Inhibitors of the Aldehyde Dehydrogenase Family (ALDH1A3) Primary screen (AID 2061315); conditions: ALDH inhibition qHTS; series mostly up to 56 µM

For `N#Cc1nc(-c2cccc3ccccc23)oc1NCC#CCOC(=O)c1cccs1`, which Potency [1] is on record?
Its Potency is “inactive”.

What about the Potency [2] of the same compound?
Its Potency is “inactive”.

`O=C(COC(=O)CNC(=O)c1ccccc1Cl)Nc1cc(C(F)(F)F)ccc1Cl` was tested. Which Potency [1] did it give?
The Potency was “inactive”.

What about the Potency [2] of the same compound?
The Potency was “inactive”.

Which results are given for `CCCn1c(-c2ccc(F)cc2)nc2c(NCCCN(CCO)CCO)nc(C)nc21`?
Potency [1]: inactive; Potency [2]: inactive

For `COC(=O)[C@H](Cc1ccc(O[S+](=O)([O-])c2cccc3cnccc23)cc1)N(C)[S+](=O)([O-])c1ccc2cnccc2c1`, which Potency [1] is on record?
The Potency was “inactive”.

What about the Potency [2] of the same compound?
Its Potency is “inactive”.

What does the source list for `NC[C@@H](O)c1ccc(O)c(O)c1`?
Potency [1]: inactive; Potency [2]: inactive

With `CC(C)N1CCc2c(-c3nc4ccccc4s3)csc2C1` as the compound, how does the Potency [1] read?
The Potency was “inactive”.

What about the Potency [2] of the same compound?
Its Potency is “inactive”.

Which Potency [1] does the source give for `O=C1CCCC2=C1C(c1[nH]ncc1Cl)NC(=NCc1ccccn1)N2` (stereo not given) here?
Its Potency is “inactive”.

What about the Potency [2] of the same compound?
The Potency was “inactive”.

Which results are given for `O=C(Cc1ccccc1)Nc1sc2c(c1C(=O)Nc1cccc(Cl)c1)CCCC2`?
Potency [1]: inactive; Potency [2]: inactive

With `O=C(Nc1cccnc1)C1CCCCC1` as the compound, how does the Potency [1] read?
Its Potency is “inactive”.

What about the Potency [2] of the same compound?
The Potency was “inactive”.

For `COc1ccc(-c2ccc(Nc3nc(-c4ccncc4)nc4ccccc34)cc2F)cc1F`, which Potency [1] is on record?
Its Potency is “inactive”.

And the Potency [2]?
The Potency was “inactive”.

Which Potency [1] does the source give for `Cc1ccc(-c2ccc(=O)n(CC(=O)N(C)CCc3ccco3)n2)cc1` here?
The Potency was “inactive”.

And the Potency [2]?
Its Potency is “inactive”.

What does the source list for `O=C(Nc1ccc(Cl)c(S(=O)(=O)N2CCOCC2)c1)c1ccc(S(=O)(=O)N2CCOCC2)cc1`?
Potency [1]: inactive; Potency [2]: inactive

How did the Potency [1] turn out when `O=C(NCc1ccccc1)Nc1ncnc2c1C(c1ccccc1)c1c(ccc3ccccc13)O2` (stereo not given) was run?
The Potency was “inactive”.

And the Potency [2]?
Its Potency is “inactive”.

How did the Potency [1] turn out when `Cc1cnc(-c2ccccc2C(C)O)nc1NCc1ccc(-c2cccnc2)cc1` (stereo not given) was run?
The Potency was “inactive”.

What about the Potency [2] of the same compound?
Its Potency is “inactive”.

Which results are given for `CSc1ccccc1-c1ncc(C)c(NCc2ccc(-c3cccnc3)cc2)n1`?
Potency [1]: inactive; Potency [2]: inactive
